Source: PubChem BioAssay
Calls of active or inactive are those of the source.

How the values were obtained:
[1] = target: Albumin (Bos taurus) (UniProt P02769); assay: bovine serum albumin binders on microarray, profiling panel, artefact control for SMM control protein annotation, biochemical, small-molecule microarray, Alexa647 label, 635/667 nm fluorescence (AID 1118); conditions: BSA-A647 binding, fluorescence 635 nm, higher = more signal;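 further: score merges 667 nm emission intensity and signal-to-noise per printed compound spot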
Sequence of Albumin (Bos taurus) (P02769 whole entry, looked up): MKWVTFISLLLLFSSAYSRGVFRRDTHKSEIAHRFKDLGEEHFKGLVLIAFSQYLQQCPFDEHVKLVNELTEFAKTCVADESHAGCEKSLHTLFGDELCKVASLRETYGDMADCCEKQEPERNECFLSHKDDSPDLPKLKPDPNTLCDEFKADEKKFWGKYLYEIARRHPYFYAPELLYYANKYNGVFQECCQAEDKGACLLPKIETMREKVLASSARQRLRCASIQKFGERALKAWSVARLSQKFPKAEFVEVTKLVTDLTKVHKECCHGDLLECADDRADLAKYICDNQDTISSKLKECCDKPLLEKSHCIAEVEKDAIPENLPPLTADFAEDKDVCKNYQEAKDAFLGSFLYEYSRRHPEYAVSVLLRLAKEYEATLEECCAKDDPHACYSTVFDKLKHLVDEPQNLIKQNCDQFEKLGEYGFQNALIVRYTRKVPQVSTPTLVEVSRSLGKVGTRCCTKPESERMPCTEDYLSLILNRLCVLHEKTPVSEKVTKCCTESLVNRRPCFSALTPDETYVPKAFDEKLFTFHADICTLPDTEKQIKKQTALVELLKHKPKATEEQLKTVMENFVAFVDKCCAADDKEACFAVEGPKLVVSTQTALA

[2] = small-molecule microarray binders of probe aXIP, primary screen, biochemical, NeuroSMM set, 635/667 nm fluorescence (AID 1119); conditions: higher = more signal, called active from +8 up or from −8 down;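 further: probe is the protein aXip251-270 applied at 1 µg/mL to compound-printed slides; binding of probe to printed compounds measured as 667 nm fluorescence plus signal to noise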
[3] = small-molecule binders of probe aNOTCH3, primary screen, biochemical, small-molecule microarray, 635/667 nm fluorescence (AID 1120); conditions: higher = more signal;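 further: probe is a biotin-tagged antibody raised against NOTCH3 rather than NOTCH3 protein; score merges spot fluorescence near 667 nm with spot signal to noise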
[4] = small-molecule binders of probe aNOTCH2, primary screen, biochemical, small-molecule microarray, 635/667 nm fluorescence (AID 1121); conditions: higher = more signal;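 further: score merges feature fluorescence read at 667 nm with its signal to noise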
[5] = target: Carbonic anhydrase 2 (Homo sapiens) (UniProt P00918); assay: CAII small-molecule binders, profiling panel, biochemical, small-molecule microarray, Alexa647-labelled CAII (AID 1122); conditions: CAII-A647 binding fluorescence, higher = more signal
[6] = COS7 lysate on small-molecule microarray, probe aHis, 635 nm (AID 1123); conditions: COS7 cell lysate, fluorescence, higher = more signal;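 further: z-score combines 667nm fluorescence intensity with signal-to-noise per printed compound spot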
[7] = compound binding in COS7 lysate, probe aLAP1, primary screen, cell lysate, small-molecule microarray (AID 1124); conditions: probe aLAP1, fluorescence, higher = more signal;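 further: lysate comes from COS7 cells expressing LAP1 and is applied at 0.3 µg/mL; score merges spot fluorescence near 667 nm with signal-to-noise over triplicate slides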
[8] = tested on: Sam68 (KHDRBS1); assay: Sam68 small-molecule binders, primary screen, biochemical, small-molecule microarray, 635 nm fluorescence (AID 1125); conditions: small-molecule microarray binding, higher = more signal;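 further: score merges 667 nm channel intensity with signal to noise over triplicate slides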
[9] = tested on: Chordin-like protein 2 (CHRDL2); assay: CHRDL2 small-molecule binders, primary screen, biochemical, small-molecule microarray, 635 nm fluorescence (AID 1126); conditions: small-molecule microarray binding, fluorescence 635 nm; higher = more signal;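 further: printed compound slides probed with Chrdl2 protein at 4 µg/mL for 1 h at 4 C; score merges 667 nm emission intensity with signal to noise over three replicate slides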
[10] = target: Concanavalin-A (Canavalia ensiformis) (UniProt P02866); assay: ConA small-molecule binders, primary screen, artefact control for SMM control protein annotation, biochemical, small-molecule microarray, Alexa647 label, 635 nm (AID 1127); conditions: ConA-A647 binding fluorescence, higher = more signal;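 further: z combines 667 nm emission intensity with signal-to-noise across three replicate slides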
Sequence of Concanavalin-A (Canavalia ensiformis) (P02866 whole entry, looked up): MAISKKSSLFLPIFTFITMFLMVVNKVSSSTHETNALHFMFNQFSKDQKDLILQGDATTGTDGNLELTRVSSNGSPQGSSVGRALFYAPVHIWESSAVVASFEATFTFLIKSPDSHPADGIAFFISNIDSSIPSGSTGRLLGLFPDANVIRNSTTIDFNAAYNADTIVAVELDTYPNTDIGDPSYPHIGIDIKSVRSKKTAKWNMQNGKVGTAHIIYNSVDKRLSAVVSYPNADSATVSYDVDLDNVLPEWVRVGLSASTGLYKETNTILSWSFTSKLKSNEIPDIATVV

Structure (SMILES) | composite z-score [1] | composite Z-score [2] | composite z-score [3] | composite z-score [4] | composite z-score [5] | composite z-score [6] | composite z-score [7] | composite z-score [8] | composite z-score [9] | composite z-score [10]
CCCCCCC#C[Si](O[C@H](c1ccccc1)c1cn([C@H](CO)Cc2ccccc2)nn1)(C(C)C)C(C)C | -0.188 | -0.377 (inactive) | -0.158 | -0.14 | 0.855 | 1 | 0.256 | 0.729 | -0.346 | -0.0362
CN(C)CCCNC(=O)[C@@]1(c2ccc([N+](=O)[O-])cc2)CC(=O)N(C2CCCCC2)[C@@H]1c1ccc(CO)cc1 | 0.611 | -0.14 (inactive) | -0.0795 | -0.146 | 0.395 | 1.68 | -0.0291 | 0.819 | -0.357 | 0.282
C=CC[C@@]1(C(=O)NCc2ccccc2)N=C(c2ccc(OCCCO)cc2)O[C@@H]1c1ccccc1N=[N+]=[N-] | 0.98 | -0.108 (inactive) | 0.355 | 0.0186 | 0.712 | 3.18 | 0.736 | 1.3 | -0.623 | 0.906
CN1C(=O)C2C=CC(C(O)c3ccccc3)N(Nc3ccccc3)C2C1=O (stereo not given) | 0.761 | 0.131 (inactive) | -0.128 | -0.0543 | 0.78 | 2.45 | 0.119 | -0.0508 | -1.02 | 0.142
CCOC(=O)C[C@H]1[C@H](OC(=O)Cc2ccc3c(c2)OCO3)[C@@H](NC(=O)c2ccc(-c3ccccc3)cc2)c2cc(OCCCO)ccc2N1C(=O)c1ccc2ccccc2n1 | 0.238 | -0.549 (inactive) | -0.112 | -0.182 | 0.0289 | 0.1 | 0.0968 | 0.202 | 0.415 | 0.643
CC(CO)N1C(=O)[C@@H]2C3C(=O)OCCC/C=C\[C@H]3OC23C=CCN(c2ccc4ccccc4c2)C(=O)[C@@H]13 (stereo not given in full) | 0.611 | -0.0775 (inactive) | -0.219 | -0.115 | 0.0684 | -0.519 | -0.377 | -0.704 | -0.535 | -0.172
Cc1ccc(S[C@]2(C(=O)NC(C)C)CC(=O)N(Cc3ccccc3Cl)[C@@H]2c2ccc(CO)cc2I)cc1 | 0.408 | 0.219 (inactive) | -0.469 | -0.168 | 0.779 | 1.21 | -0.147 | 0.462 | -0.793 | -0.139
C=CCNC(=O)[C@@H]1[C@H]2C(=O)O[C@H](c3ccccc3)[C@H](c3ccccc3)N2[C@H](c2ccc(OCCO)cc2)[C@@]12C(=O)Nc1ccc(C#Cc3ccc(OC)cc3)cc12 | 0.77 | 0.883 (inactive) | 0.102 | -0.0464 | 0.331 | 1.14 | 0.606 | 1.3 | 0.605 | 1.13
O=C1O[C@H](c2ccccc2)[C@H](c2ccccc2)N2[C@H]1[C@@H](C(=O)Nc1nc3ccccc3s1)[C@]1(C(=O)Nc3ccc(C#CCCO)cc31)[C@H]2c1ccc(OCCO)cc1 | 0.797 | 0.0956 (inactive) | 0.134 | 0.0785 | 0.419 | 1.42 | 0.516 | 1.32 | 0.586 | 1.09
CS(=O)(=O)CCOC(=O)C1=CC(CCCO)=CC(c2ccc(CN3CCCC3)cc2)N(Cc2cc3c(cc2Br)OCO3)C=C1C(=O)OCCS(C)(=O)=O (stereo not given) | 0.649 | 1.09 (inactive) | 0.165 | -0.0163 | 0.804 | 1.78 | 1.31 | 1.31 | 0.373 | 1.08
O=C1[C@H]2C=C(Br)[C@H](C[C@@H]2c2ccccc2)[C@@]12CO2 | -0.6 | 1.22 (inactive) | 0.11 | -0.0817 | 0.183 | -0.0697 | -0.187 | 0.383 | 0.945 | -0.0479
O=C1[C@H]2C=C(Br)[C@H](C[C@@H]2OCCCCO)[C@@]12CO2 | 0.0664 | 0.572 (inactive) | -0.0918 | -0.162 | -0.191 | -0.574 | 0.102 | -0.264 | 0.483 | -0.0118
C=CCOC(=O)[C@H]1[C@@H]2C(=O)O[C@@H](c3ccccc3)[C@@H](c3ccccc3)N2[C@@H](c2ccc(OCCOC(=O)[C@@H]3C[C@@H]4C(=O)N5CCC[C@H]5C(=O)N4[C@@H]3c3cccc(OCCO)c3)cc2)[C@]12C(=O)Nc1ccccc12 | -0.292 | 0.594 (inactive) | 0.336 | 0.0087 | 0.192 | 1.73 | 0.383 | 1.29 | 0.902 | 1.17
CN1C(=O)C2C=CC(C(O)c3cc(C(F)(F)F)cc(C(F)(F)F)c3)N(N3CCCCC3)C2C1=O (stereo not given) | 0.712 | 2.11 (inactive) | 0.0488 | -0.0467 | 0.551 | 1.79 | -0.33 | 1.08 | -0.672 | 0.768
CCOC(=O)C[C@H]1[C@H](OC(=O)c2cc3ccccc3oc2=O)[C@@H](NC(=O)C2CCCCC2)c2cc(OCCCO)ccc2N1C(=O)c1ccccc1 | 0.266 | -0.275 (inactive) | 0.281 | -0.0482 | 0.274 | 0.112 | -0.0802 | 1.04 | 0.438 | 0.282
C=CCNC(=O)[C@@H]1[C@H]2C(=O)O[C@H](c3ccccc3)[C@H](c3ccccc3)N2[C@H](c2ccccc2OCCO)[C@@]12C(=O)N(C(=O)OCCOC)c1ccc(C#CCNC(N)=O)cc12 | 0.79 | -0.105 (inactive) | 0.184 | -0.0772 | 0.247 | 1.47 | 0.546 | 1.32 | -0.182 | 0.959
